Bioassay records deposited in PubChem by The Scripps Research Institute Molecular Screening Center.
PME-1 primary = blocks human protein phosphatase methylesterase 1. Q9Y570. AID 2130. recombinant PME-1, FP-Rh probe fluorescence polarization. 320,000 tested, 0.53% active. inhibition, % at 5.9 µM;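 active means inhibition above the campaign mean of all compounds plus 3 SD, cut at about 26% in these data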;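 further: competitive labeling of PME-1 active site by serine hydrolase directed probe; inhibitors block probe labeling so polarization falls and inhibition rises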
pPAFAH inh = inhibitors of human plasma PAF acetylhydrolase (pPAFAH); recombinant pPAFAH, FP-rhodamine probe fluorescence polarization; 330,000 tested, 1.5% active; inhibition, % at 3.39 µM; Q13093;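 active means inhibition above the mean inhibition across the screen plus 3 SD, cut at about 25% in these data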;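 further: inhibitors block binding of the rhodamine activity-based probe so polarization drops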
Target sequence (Q13093 whole entry, looked up): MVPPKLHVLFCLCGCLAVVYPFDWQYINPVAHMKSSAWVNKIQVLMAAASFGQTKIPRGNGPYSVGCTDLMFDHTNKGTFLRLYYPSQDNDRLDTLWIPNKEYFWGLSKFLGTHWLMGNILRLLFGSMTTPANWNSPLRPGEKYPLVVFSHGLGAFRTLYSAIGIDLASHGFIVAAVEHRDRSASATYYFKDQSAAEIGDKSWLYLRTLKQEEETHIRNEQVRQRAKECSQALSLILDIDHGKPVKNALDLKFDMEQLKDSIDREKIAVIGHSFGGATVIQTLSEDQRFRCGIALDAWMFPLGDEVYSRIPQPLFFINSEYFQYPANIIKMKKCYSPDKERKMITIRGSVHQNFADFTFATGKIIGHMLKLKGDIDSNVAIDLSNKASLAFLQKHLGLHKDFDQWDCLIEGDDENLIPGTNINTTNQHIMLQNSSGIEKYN
GSTO1 counter = blocks human GSTO1 in RBBP9 counter-screen; P78417; recombinant GSTO1, activity-based probe fluorescence polarization; inhibition, % at 5.96 µM; 300,000 tested, 1.1% active;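 active means inhibition above the campaign mean inhibition plus 3 SD, cut at about 35% in these data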
Target sequence (P78417 whole entry, looked up): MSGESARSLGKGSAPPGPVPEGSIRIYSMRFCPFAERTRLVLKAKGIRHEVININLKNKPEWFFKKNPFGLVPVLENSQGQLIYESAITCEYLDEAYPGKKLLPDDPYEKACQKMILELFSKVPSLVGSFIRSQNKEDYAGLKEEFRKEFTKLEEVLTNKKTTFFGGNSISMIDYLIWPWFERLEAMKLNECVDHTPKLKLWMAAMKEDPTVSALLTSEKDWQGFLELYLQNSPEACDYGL
PAD4 inh = PAD4 (human) enzyme inhibition; Q9UM07; recombinant PAD4, RCA probe fluorescence polarization; inhibition, % at 6.36 µM; 330,000 tested, 0.41% active; AID 485272;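 active means percent inhibition above a cutoff equal to the mean of all tested compounds plus 3 SD, cut at about 15% in these data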
Fam108B counter = counter-screen for RBBP9 inhibitors: inhibitors of mouse Fam108B; recombinant Fam108B, FP-Rh probe fluorescence polarization; inhibition, % at 9.51 µM; 300,000 tested, 0.33% active; AID 1947;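 active means inhibition above the screen mean inhibition plus 3 SD, computed separately per campaign, cut at about 18% in these data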;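 further: inhibitors lower polarization as less probe binds the enzyme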
Fam108b confirm = Fam108b (mouse) hydrolase inhibition, confirmation assay. recombinant Fam108b, FP-Rh probe fluorescence polarization. shares compounds with Fam108B counter. inhibition, % at 9.51 µM. AID 1978. 930 tested, 44% active;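 active means inhibition above a limit from the primary screen, the mean over all compounds plus 3 SD, cut at about 19% in these data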;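 further: inhibitors free the probe so polarization falls as inhibition rises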
Fam108b ABPP HTS = mouse ABHD17B inhibition. shares compounds with Fam108B counter. recombinant Fam108b, gel-based ABPP, fluorophosphonate probe. inhibition, % at 20 µM. 260 tested, 44% active. AID 588649; in the data active means inhibition above about 40%
Of the large screens only hits and unclear results are named; the others gave an inactive call (follow-up assays come after a bar, where shown); ! = not confirmed by another sample. A selection: hits, their analogues and other compounds. The true share with any hit is near 2.3%.

CC(=O)c1ccc(Nc2nc3ccccc3nc2NS(=O)(=O)c2cccs2)cc1	pPAFAH inh 26.9
COc1cc(NC(=O)c2cc3ccccc3cc2O)c(OC)cc1Cl	PME-1 primary 42, Fam108B counter 30 | Fam108b confirm inactive
O=C1c2ccccc2C(=O)N1OS(=O)(=O)c1ccccc1	Fam108B counter 29 | Fam108b confirm inactive
Cc1c(NC(=O)C(C)Sc2nccn2C)c(=O)n(-c2ccccc2)n1C (centres undefined)	none (no result: GSTO1 counter, Fam108B counter)
Cc1cccc(C(=O)OCC(=O)NC23CC4CC(CC(C4)C2)C3)c1O	none (no result: PME-1 primary, GSTO1 counter, Fam108B counter)
O=C(COC(=O)Cc1ccc(Br)cc1)NC12CC3CC(CC(C3)C1)C2	pPAFAH inh 26
CN(Cc1ccccc1)C(=O)COC(=O)c1cc(Cl)nc(Cl)c1	none
CCOC(=O)c1c(C2CC2)csc1NC(=O)COC(=O)CCS(=O)(=O)c1ccc(C)cc1	GSTO1 counter 37
COc1cc(NS(=O)(=O)c2cc3c(cc2C)NC(=O)CO3)cc(OC)c1	none
Cc1cc([N+](=O)[O-])ccc1N=Nc1c(N)[nH]n(-c2ccccc2)c1=O	none
CN(c1ccccc1)S(=O)(=O)c1cccc(NC(=O)C2=NN(c3ccccc3)C(=O)CC2)c1	none (no result: PME-1 primary, GSTO1 counter, Fam108B counter)
Cc1cc(C)c(S(=O)(=O)NCC(=O)NCc2cc(=O)n(C)c(=O)n2C)c(C)c1	none
O=C(COC(=O)C1CC1)Nc1ccc(Cl)cn1	none (no result: GSTO1 counter, Fam108B counter)
CCCCn1c(N)c(N(CCC(C)C)C(=O)c2oc3ccc(OCC)cc3c2C)c(=O)[nH]c1=O	none
COc1ccc2oc(=O)c(-c3csc(Nc4cccc(O)c4)n3)cc2c1	PME-1 primary 47, Fam108B counter 34 | Fam108b confirm 39 | Fam108b ABPP HTS 100
COc1ccc(OC)c(/C=N/NC(=O)CNC(=O)c2ccc(S(=O)(=O)N3CCOCC3)cc2)c1	none
N=c1oc2cc(O)ccc2cc1C(=O)Nc1ccc(Br)cc1	Fam108B counter 33 | Fam108b confirm 164 | Fam108b ABPP HTS 40
COc1ccccc1NC(=O)C1CCCN(S(=O)(=O)c2ccccc2)C1 (centres undefined)	none
Nc1c(/C=C2/C=CC(=O)C(O)=C2)c(=O)nc2sc(CC(=O)N3CCCC3)nn12	none
COc1ccc(C(NC(=O)/C=C\c2ccco2)c2ccc(OC)c(OC)c2)cc1 (centres undefined)	none
O=C(O)CC1S/C(=N/N=C/C=C/c2ccccc2[N+](=O)[O-])NC1=O (centres undefined)	none
Cc1cccc(N=C2NC(=O)/C(=C/c3cccn3C)S2)c1C	pPAFAH inh 32
Cc1ccc(-n2c(Cc3cccn3C)nnc2SCC(=O)NCc2ccco2)cc1	pPAFAH inh 29
C[C@H](NC(=O)OCc1ccccc1)c1nnc([C@H](C)NC(=O)OCc2ccccc2)o1	none
Nc1nn2c(-c3ccccc3)cc(=O)[nH]c2c1N=Nc1ccc(O)cc1	pPAFAH inh 27, Fam108B counter 21 | Fam108b confirm inactive
COc1cc(Cl)c(NS(=O)(=O)c2ccc(-c3ccc(=O)[nH]n3)o2)c(OC)c1	none
CCOC(=O)N1CCN(C(=O)CSC2=NS(=O)(=O)c3cc(F)ccc3N2)CC1	none
N#Cc1c(N)nc2c(c1-c1ccc3c(c1)OCO3)CCc1ccccc1-2	none
CCCN(CC(=O)Nc1ccccc1C)C(=O)COc1c(C)cccc1C	none (no result: GSTO1 counter, Fam108B counter)
CCN(CC(=O)NCc1ccc(F)cc1)CC(=O)Nc1cc(S(=O)(=O)N(C)C)ccc1C	pPAFAH inh 29 (no result: GSTO1 counter, Fam108B counter)
CCN(CC(=O)Nc1ccc(OC)c(Cl)c1)CC(=O)NC(C)C	none
COc1cc2[nH]c3c(Cl)ncnc3c2cc1OC	none
COCC(=O)NCc1ccc2c(c1)cc(C)n2C	PAD4 inh 15
COc1ccc(C(=O)OCC(=O)Nc2ccc(OC(F)F)cc2)c(OC)c1	pPAFAH inh 32.9
CCC(C)C(=O)Nc1cc(C(=O)OC)ccc1C(=O)OC (centres undefined)	none
Cc1cc(C)c2[nH]c(O)c(N=NC3=NC(=O)CS3)c2c1	PME-1 primary 28.2
COC(=O)C1CCN(C(=O)C2CCN(C(=O)[C@@H](NS(=O)(=O)c3ccc(C)cc3)C(C)C)CC2)CC1	none
CCOC(=O)c1cc(CC)sc1NC(=O)C1CC(=O)NN1Cc1ccccc1 (centres undefined)	pPAFAH inh 32
Cc1ccc(NC(=O)COC(=O)c2cccc3c2C(=O)c2ccccc2C3=O)c(C)c1	PME-1 primary 85
O=C1c2ccccc2C(=O)C1c1ccc(Cl)cc1	none
O=C1c2cccc3cccc(c23)C(=O)N1OS(=O)(=O)c1ccccc1	none
CCOCCCNC(=S)N(CCN(CC)CC)Cc1cc2cc3c(cc2[nH]c1=O)OCCO3	none
Cn1c(/C=N/Nc2nc3ccccc3[nH]2)nc2ccccc21	PME-1 primary 48
CCc1cc2c(=O)c(-c3cscn3)coc2c(CN(C)C)c1O	pPAFAH inh 27
Cc1cccc(N(CC(=O)NC2CCCCC2)C(=O)c2csnn2)c1	none
CC(C)(C)c1ccc(NC(=O)C2=CC=CN3CCS(=O)(=O)N=C23)cc1	PME-1 primary 55 (no result: GSTO1 counter, Fam108B counter)
O=C(COC(=O)Cc1ccc(Br)cc1)Nc1ccc(Cl)cn1	pPAFAH inh 25.5 (no result: PME-1 primary, GSTO1 counter, Fam108B counter)
COc1ccc(C2CC(=O)Oc3cc(OC)ccc32)cc1 (centres undefined)	none (no result: PME-1 primary, GSTO1 counter, Fam108B counter)
Cc1ccc(NC(=O)CSc2nnc(C)c(=O)n2N)cc1Cl	none
Cc1ccc(-c2cc(C(=O)O)c3cc(Br)ccc3n2)o1	pPAFAH inh 28
O=C(N/N=C/c1c[nH]c2ccccc12)c1ccc([N+](=O)[O-])cc1Cl	PME-1 primary 26
COc1ccc(N=C2NC(=O)/C(=C/c3ccco3)S2)cc1	none
COc1cc(OC)c(NC(=O)c2ccccc2F)cc1Cl	none
O=C1CC(c2ccccc2)c2cccc(F)c21 (centres undefined)	none
O=C(Cc1cc(=O)[nH][nH]1)N/N=C/c1cccc(Cl)c1Cl	GSTO1 counter 35!
Cc1ccc(NC(=O)CN2CCN(Cc3ccccc3)CC2)cc1F	none
COc1cc(/C=N/Nc2nc3ccccc3[nH]2)cc(OC)c1O	GSTO1 counter 73
O=C(N/N=C/c1ccoc1)c1cc(Br)ccc1O	pPAFAH inh 33
CCC(OC(=O)c1nsc(Cl)c1Cl)C(=O)NCCc1ccccc1 (centres undefined)	pPAFAH inh 25
COc1cccc(/C=N/Nc2ncnc3scc(-c4ccccc4)c23)c1O	Fam108B counter 23 | Fam108b confirm inactive
Cc1ccc(CNC(=O)COc2ccc(S(=O)(=O)N3CCOCC3)cc2)cc1	pPAFAH inh 28
COc1cccc(C2C3=C(Nc4[nH]n(-c5ccccc5)c(=O)c42)c2ccccc2C3=O)c1 (centres undefined)	PME-1 primary 28, Fam108B counter 24 | Fam108b confirm 31
COc1ccc(S(=O)(=O)N2CCCN(CC(=O)Nc3ccc(OC)c(Cl)c3)CC2)cc1	GSTO1 counter 36.4
N=c1oc2ccccc2cc1C(=O)Nc1ccccc1	none
O=C(CCS(=O)(=O)c1ccc(Br)s1)N1CCc2ccccc21	GSTO1 counter 36
